Inconclusive results are not listed. Unmarked numbers belong to inactive results. Calls of active or inactive are those of the source. Calls follow the shape of the dose curve; as a rule, active = well fitted curve in the direction sought with a large enough effect; inconclusive = small, poorly fitted or top-dose-only effect, or another doubt; inactive = no such curve, though single readings can be large; an effect the other way counts as inactive or inconclusive.

Viability and Potency data for seven compounds are collected here from PubChem BioAssay (NCATS).

Assay [1] is described as follows: BET inhibitor-based combinations targeting novel dependencies in MECOM-rearranged (r) AML: SET-2 cell line (AID 2202231). Also: nearly all actives have a fitted effect of over 35% in size.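 As to Viability: plate controls were DMSO treated cells for no effect and wells without cells for full effect.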 To be noted: SET-2 AML cells viability, CellTiter-Glo luminescence, 48 h; viability: active compounds read low, concentration not given here. A digest of the protocol:
(§1)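 Readout: CellTiter-Glo luminescence. Exposure: 48 h, 11 concentrations, 500 cells/well. Metric: AUC and within-line Z-AUC after DMSO/empty-well normalization.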
(In general: In ATP-based viability assays light output follows the ATP content of the culture.)

Assay [2] in a line: BET inhibitor-based combinations targeting novel dependencies in MECOM-rearranged (r) AML: OCI-AML3 cell line (AID 2202232). Also: nearly all actives have a fitted effect of over 35% in size. The following applies: Potency: OCI-AML3 viability. The essentials: as §1
A short description of assay [3]: BET inhibitor-based combinations targeting novel dependencies in MECOM-rearranged (r) AML: MV-4-11 cell line (AID 2202233). Also: nearly all actives have a fitted effect of over 45% in size. A digest of the protocol: (§2)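 Seeding density was 500 cells/well, and drug exposure lasted 48 hr under standard culture conditions. Read-out used CellTiter-Glo reagent with a 15 min room-temperature incubation before luminescence measurement; AUC and Z-AUC summarize the normalized responses.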

Assay [4] in a line: BET inhibitor-based combinations targeting novel dependencies in MECOM-rearranged (r) AML: HNT-34 cell line (AID 2202234). Also: nearly all actives have a fitted effect of over 35% in size. The essentials:
as §2

Assay [5] in a line: BET inhibitor-based combinations targeting novel dependencies in MECOM-rearranged (r) AML: UCSD-AML1 cell line (AID 2202235). Also: nearly all actives have a fitted effect of over 40% in size. The essentials:
as §2

Assay [6] in a line: BET inhibitor-based combinations targeting novel dependencies in MECOM-rearranged (r) AML: AML-191 cell line (AID 2202236; also: nearly all actives have a fitted effect of over 35% in size). The essentials:
as §1

A short description of assay [7]: BET inhibitor-based combinations targeting novel dependencies in MECOM-rearranged (r) AML: AML-194 cell line (AID 2202237; also: nearly all actives have a fitted effect of over 40% in size). The essentials: as §1
Potency is read from the fitted curve at half-maximal effect.

Broadly, the viability is a read-out of living cells in per cent, often relative to untreated cells. Regarding `COC(=O)[C@@H]1CC2=CC(=O)CC[C@]2(C)[C@@]23O[C@@H]2C[C@@]2(C)[C@@H](CC[C@@]24CCC(=O)O4)[C@H]13`, the viability in assay [1] is 106%. For the same compound, the Potency result in assay [2], in assay [3], in assay [4], in assay [5], in assay [6] and in assay [7] was “inactive” throughout.

On to `N=C(N)c1ccc(OCCCCCOc2ccc(C(=N)N)cc2)cc1`, for which the Potency was 20.9 µM (active) in assay [1]; 8.33 µM (active) in assay [2]; 13.2 µM (active) in assay [3]; 26.3 µM (active) in assay [4]; 23.5 µM (active) in assay [5]; 18.6 µM (active) in assay [6]. The Potency in assay [7] was 20.9 µM (active).

Consider `CC(C)C(N)C(=O)OCC(CO)OCn1cnc2c(=O)[nH]c(N)nc21` (stereo unspecified), for which the viability in assay [1] is 87%. Also, the Potency result in assay [2], in assay [3], in assay [4], in assay [5], in assay [6] and in assay [7] was “inactive” throughout.

With `Cc1ccc(-n2[nH]c(C)c(N=Nc3cccc(-c4cccc(C(=O)O)c4)c3O)c2=O)cc1C`, in assay [1], the viability is 109%. For the same compound, the Potency result in assay [2], in assay [3], in assay [4], in assay [5] and in assay [7] was “inactive” in each case.

`NC(=O)/C(=C/n1cnc(-c2cc(C(F)(F)F)cc(C(F)(F)F)c2)n1)c1cncnc1`: the Potency was 0.59 µM (active) in assay [1]; 0.742 µM (active) in assay [2]; 0.186 µM (active) in assay [3]; 0.742 µM (active) in assay [4]; 0.118 µM (active) in assay [5]; 0.166 µM (active) in assay [7].

As for `CC(C)(C)OC(=O)Nc1ccc(-c2cc(C(=O)NCCCCCCC(=O)NO)no2)cc1`, the Potency was 2.95 µM (active) in assay [1]; 2.63 µM (active) in assay [2]; 1.66 µM (active) in assay [3]; 2.35 µM (active) in assay [4]; 3.72 µM (active) in assay [5]; 2.63 µM (active) in assay [6]. The Potency in assay [7] is 3.32 µM (active).

With `CN(C)C(=O)COC(=O)Cc1ccc(OC(=O)c2ccc(N=C(N)N)cc2)cc1`, in assay [1], the viability is 115%. The Potency entry in assay [2], in assay [3], in assay [4], in assay [5] and in assay [7] was “inactive” each time.
